# KKLEB tox = counter-screen for CF NF-kB inhibitors: cytotoxicity; KKLEB CF airway cells viability, ATPlite luminescence, overnight; active compounds read low; cells stimulated with P. aeruginosa culture filtrate; activity change (cytotoxicity), % at 5 µM; 360,000 tested, 0.36% active;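 active means corrected activity change at or below -50% at 5 µM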
# HIF-2a block = blocks HIF-2a reporter activity; 786-0 RCC cells HIF-2a reporter, luciferase luminescence, overnight; inhibition, % at 18.8 µM; 360,000 tested, 0.72% active; AID 624352;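 active means inhibition of the luminescence signal of 40% or more relative to plate controls, in a single-dose primary screen at 18.75 µM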
# LMP1 NFkB inh = Epstein-Barr LMP1 NF-kappaB reporter inhibition; inhibition, % at 12.5 µM; LMP1-induced NF-kappaB luciferase reporter cells, luminescence; 350,000 tested, 0.69% active; in the data active means inhibition above about 41%;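 further: 0% = neutral control wells and 100% = reference inhibitor control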
# CF NFkB inh = inhibitors of cystic fibrosis induced NF-kB; 360,000 tested, 0.86% active; AID 588850; KKLEB NF-kB-GFP reporter, PAF-induced, GFP fluorescence overnight; inhibition, % at 5 µM;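 active means at least 50% inhibition at 5 µM, scaled per plate between neutral and stimulator controls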;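 further: PAF is a Pseudomonas aeruginosa culture filtrate used as stimulus; plate controls were PAF-stimulated DMSO wells for no effect and unstimulated DMSO wells for full effect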
# MITF TRPM1 inh = reduces MITF-dependent TRPM1 promoter luciferase signal; 330,000 tested, 0.83% active; inhibition, % at 12.5 µM; SK-MEL-5 TRPM1 promoter luciferase, 24 h;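 active means mean inhibition across replicates of 60% or more, whatever share of single replicates reaches that level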
# Peg3 prom inh = reduces Peg3 promoter-driven luciferase expression in HeLa. inhibition, % at 20 µM. HeLa PEG-Prom luciferase reporter, luminescence, overnight. 360,000 tested, 1.7% active;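 active means inhibition of at least 50% at 20 µM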
# Mdm2 MdmX conf = confirmation of inhibitors of human Mdm2/MdmX interaction, set 2. inhibition, % at 8 µM. shares compounds with HIF-2a block. 740 tested, 99% active. SaOS-2 split-luciferase Mdm2/MdmX complementation, luminescence;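 active means mean inhibition of the luminescence signal across two replicates at or above 26 percent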
# HIF-2a inh conf = HIF-2a inhibition, single concentration confirmation. shares compounds with HIF-2a block. 786-0 RCC cells, HIF-2a luciferase reporter luminescence, overnight. inhibition, % at 18.8 µM. 1,800 tested, 56% active. AID 651580;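 active means mean inhibition across four replicates of at least 40 percent at the single tested concentration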
# HIF-1a cs = HIF-1a inhibition counter-screen for HIF-2a hits | 1,800 tested, 72% active | inhibition, % at 18.8 µM | MiaPaCa-2 HIF-1a luciferase reporter, desferoxamine, overnight | shares compounds with HIF-2a block;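 active means mean inhibition of the reporter signal across four replicates at the single tested dose of 50% or more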
# * hit, by the source's call; x = not tested or not shown. The list is not random: actives were taken first. Their share in the collection is about 3%.
SMILES,KKLEB tox,HIF-2a block,LMP1 NFkB inh,CF NFkB inh,MITF TRPM1 inh,Peg3 prom inh,HIF-2a inh conf,HIF-1a cs,others
CCOC(=O)CSc1nnc(CCCCCN2C(=O)c3cccc4cccc(c34)C2=O)o1,5,24,3,3,9,18,x,x,
COC(=O)COc1ccc(S(=O)(=O)N2CCc3ccccc3C2)cc1C,9,76*,2,-13,2,16,20,-5,
CC(OC(=O)CCCSc1nc2ccccc2s1)C(=O)NC(N)=O (configuration not stated),3,50*,0,-5,7,22,85*,63*,
COc1cc(/C=C/C(=O)c2ccc(NS(=O)(=O)c3ccc(C)cc3)cc2)cc(OC)c1O,13,54*,3,-14,67*,65*,64*,104*,
Cc1csc(NC(=O)CCc2c(C)nc3cc(-c4ccc(Cl)cc4)nn3c2C)n1,-5,81*,27,1,54,-4,92*,54*,
CCOc1ccc2nc(Cl)c(C3CC(c4ccco4)=NN3S(C)(=O)=O)cc2c1 (configuration not stated),-9,45*,-4,1,-3,1,-3,35,
Cc1cc(Oc2ccccc2)nc(-c2ccccc2)n1,-11,-64,-10,12,-15,-30,x,x,
Cc1cc(NC(=O)c2cc(-c3ccccn3)nc3ccc(Br)cc23)no1,-11,5,-37,22,51,36,x,x,
O=C(CCN1C(=O)/C(=C/c2ccccc2F)SC1=S)Nc1ccccn1,-19,12,8,22,7,-9,x,x,
Cc1cc2[nH]c3c4ccccc4nc(C)c3c2cc1C,-68*,92*,-40,-50,86*,106*,-4,105*,
CN1CCN(C(=O)c2cnc(Cc3c[nH]c4ccccc34)c(I)c2)CC1,-13,1,x,7,x,-14,x,x,
COc1cc(/C=C(/C(=O)c2cccs2)c2nc3ccccc3[nH]2)cc(OC)c1O,-7,79*,-33,35,53,100*,57*,102*,Mdm2 MdmX conf=103*
Cc1ccc(S(=O)(=O)N2CCCCC2)cc1NCC(=O)Nc1ccc(Br)cc1F,-3,11,-1,-18,x,19,x,x,
N=c1n(CC(=O)c2ccc(Br)cc2)c2ccccc2n1Cc1ccccc1,-24,-9,9,-9,90*,99*,x,x,Mdm2 MdmX conf=102*
COCCNC(=O)C1(C)CCCN(Cc2ccc(Oc3ccccc3)cc2)C1 (configuration not stated),-10,11,x,16,x,4,x,x,
CC1C/C(=C/c2ccncc2)C(=O)/C(=C/c2ccncc2)C1 (configuration not stated),-55*,94*,92*,82*,106*,104*,x,x,Mdm2 MdmX conf=100*
COc1ccc(OC)c(C(C[N+](=O)[O-])c2c(C)cc3ccccn23)c1 (configuration not stated),-14,44*,-1,19,27,37,18,39,
Clc1ccc2ccc3cccnc3c2n1,-4,-28,0,-27,-5,-24,x,x,
Cc1nc2ccc([N+](=O)[O-])cc2nc1C,4,10,-3,-13,15,9,x,x,
COc1c(C)cc(C(O)c2ncc(-c3ccccc3F)[nH]2)cc1C (configuration not stated),-7,3,x,17,x,10,x,x,
OCc1ccc(-c2cccc3nccn23)cc1,-2,-3,x,0,x,5,x,x,
COc1cc(-c2cc(NC(C)=O)c3ncc(-c4ccc(C(C)=O)cc4)n3c2)cc(OC)c1OC,-4,-27,x,-19,x,48,x,x,
COc1ccc(/C=C\C(=O)c2c(O)ccc3c(C)cc(=O)oc23)cc1OC,1,55*,-1,17,-2,42,27,85*,
O=[N+]([O-])c1nn(-c2ccc3c(c2)OCCO3)n(O)c1=Nc1ccccc1,28,82*,75*,-18,86*,76*,90*,100*,Mdm2 MdmX conf=95*
Cc1nc(Nc2nc3ccccc3o2)nc(C)c1C(=O)Nc1ccc(F)cc1,4,18,3,2,11,0,x,x,
SMILES,KKLEB tox,HIF-2a block,LMP1 NFkB inh,CF NFkB inh,MITF TRPM1 inh,Peg3 prom inh,HIF-2a inh conf,HIF-1a cs,others
CCCCn1c(=N)n(CC(=O)c2ccc(Br)s2)c2ccccc21,-27,50*,-70,-35,90*,95*,23,98*,Mdm2 MdmX conf=103*
Cc1ccc(-c2nc3cc(N)ccc3o2)cc1Br,4,-126,-31,-4,-25,-303,x,x,
Cc1nc2cc(-c3ccccc3)nn2c(C)c1CCC(=O)N1CCN(c2ccccc2)CC1,15,69*,-2,-33,x,-35,79*,53*,
CC(c1nc2ccccc2[nH]1)N(C(=O)C1=NNC(=O)CC1)c1ccccc1 (configuration not stated),14,3,x,-20,x,7,x,x,
O=C(NCC(=O)N1CCCC1)NN=Cc1ccccc1O,-17,-54,x,-7,x,-126,x,x,
CCOC(=O)COc1ccc(/C=C/[N+](=O)[O-])c(OCC(=O)OCC)c1,-15,75*,7,16,92*,106*,7,90*,
O=C(O)c1cccc(-c2nc3ccccc3[nH]2)c1,-5,69*,39,1,49,55*,55*,-72,
CCCC(=O)NC(c1ccc(Cl)cc1Cl)c1ccc2cccnc2c1O (configuration not stated),-7,12,63*,-9,66*,59*,x,x,Mdm2 MdmX conf=85*
CN(C(=O)CSc1cc(C(=O)c2nccn2C)c2ccccc2n1)c1ccccc1,-6,50*,-3,23,17,50,29,52*,
Cc1ccc(C(=O)Nc2nc(-c3ccccn3)cs2)s1,7,-233,27,-33,19,-109,x,x,
Cc1nc(C(=O)O)cc([N+](=O)[O-])c1C,-19,13,3,-9,x,1,x,x,
O=C1c2ccccc2C(=O)c2c1cccc2-n1nnc2ccccc21,-14,5,2,-10,-1,4,x,x,
CC(=O)c1ccc(OCC(=O)OCC(=O)c2ccc(S(=O)(=O)N3CCCCC3)cc2)cc1,-8,-7,-3,-5,x,-8,x,x,

# Screens (PubChem)
